# In publication PMC7862700, “An all-to-all approach to the identification of sequence-specific readers for epigenetic DNA modifications on cytosine”:
# Assays:
# Assay in all cases: DAPPL (digital affinity profiling via proximity ligation, sequencing); 10 mM Tris-HCl pH 7.5, 50 mM NaCl, 1 mM DTT, 4% glycerol, room temperature, 30 min; GST-TFs on glutathione beads, 16-mer random dsDNA library, 0.1% formaldehyde crosslink after washing; high values mean tight binding
# FLI1 = target: T1, FLI1 (Homo sapiens, UniProt Q01543 1-452); settings: protein: recombinant; tags: N-terminal GST; dsDNA, one strand shown
# T1 sequence: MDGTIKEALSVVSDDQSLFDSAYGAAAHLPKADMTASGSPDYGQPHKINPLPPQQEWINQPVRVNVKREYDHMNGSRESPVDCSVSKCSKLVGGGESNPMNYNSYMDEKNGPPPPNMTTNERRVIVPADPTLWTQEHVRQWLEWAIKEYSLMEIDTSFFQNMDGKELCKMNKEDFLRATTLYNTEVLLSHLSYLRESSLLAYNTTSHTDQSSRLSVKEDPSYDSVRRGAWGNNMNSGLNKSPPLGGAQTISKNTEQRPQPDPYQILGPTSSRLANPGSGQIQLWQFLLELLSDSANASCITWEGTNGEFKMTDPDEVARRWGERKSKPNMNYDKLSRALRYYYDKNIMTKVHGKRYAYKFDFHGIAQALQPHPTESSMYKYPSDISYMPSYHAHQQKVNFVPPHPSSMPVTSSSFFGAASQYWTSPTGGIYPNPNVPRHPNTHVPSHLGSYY
# Summary of the method: (§1)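 GST fusions of human transcription factors were expressed in yeast and captured with glutathione beads. Once given DNA barcodes and pooled alongside a tag-only sample, they were incubated for 30 min at room temperature with 200 nmole of a random double-stranded 16-mer DNA library in Tris/NaCl/DTT/glycerol buffer, then washed, crosslinked (0.1% formaldehyde), proximity-ligated, PCR-amplified and sequenced on an Illumina NextSeq500. The binding signal of each hexamer is its read frequency for a factor divided by its frequency for the tag-only sample.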
# ELK1 = target: T2, ELK1 (Homo sapiens, UniProt P19419 1-428); settings: protein: recombinant; tags: N-terminal GST; dsDNA, one strand shown
# T2 sequence: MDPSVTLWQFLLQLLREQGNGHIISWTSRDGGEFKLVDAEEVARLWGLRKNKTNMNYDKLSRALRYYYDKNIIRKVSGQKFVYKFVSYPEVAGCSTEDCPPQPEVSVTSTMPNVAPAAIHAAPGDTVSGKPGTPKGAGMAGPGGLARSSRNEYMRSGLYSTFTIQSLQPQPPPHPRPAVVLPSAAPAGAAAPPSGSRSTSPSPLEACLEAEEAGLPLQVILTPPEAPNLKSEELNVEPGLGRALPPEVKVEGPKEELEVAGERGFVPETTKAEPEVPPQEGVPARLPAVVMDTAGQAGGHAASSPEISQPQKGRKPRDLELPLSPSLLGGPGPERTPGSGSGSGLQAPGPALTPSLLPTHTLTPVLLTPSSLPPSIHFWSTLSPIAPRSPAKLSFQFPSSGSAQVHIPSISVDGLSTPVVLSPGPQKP
# Summary of the method: as §1
# GABPA = target: T3, GABPA (Homo sapiens, UniProt Q06546 1-454); settings: protein: recombinant; tags: N-terminal GST; dsDNA, one strand shown
# T3 sequence: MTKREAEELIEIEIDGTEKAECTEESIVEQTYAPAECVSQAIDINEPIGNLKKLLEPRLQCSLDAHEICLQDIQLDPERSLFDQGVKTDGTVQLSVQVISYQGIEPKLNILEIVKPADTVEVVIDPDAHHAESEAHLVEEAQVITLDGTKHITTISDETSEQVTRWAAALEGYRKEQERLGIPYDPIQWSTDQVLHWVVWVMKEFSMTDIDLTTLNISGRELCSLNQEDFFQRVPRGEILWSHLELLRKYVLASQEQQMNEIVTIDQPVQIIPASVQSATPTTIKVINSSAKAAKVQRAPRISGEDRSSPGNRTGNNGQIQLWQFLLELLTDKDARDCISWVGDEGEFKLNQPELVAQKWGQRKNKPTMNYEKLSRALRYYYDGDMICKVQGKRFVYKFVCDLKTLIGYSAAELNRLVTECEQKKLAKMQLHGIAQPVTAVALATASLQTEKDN
# Summary of the method: as §1
# ERG = target: T4, ERG (Homo sapiens, UniProt P11308 1-479); settings: protein: recombinant; tags: N-terminal GST; dsDNA, one strand shown
# T4 sequence: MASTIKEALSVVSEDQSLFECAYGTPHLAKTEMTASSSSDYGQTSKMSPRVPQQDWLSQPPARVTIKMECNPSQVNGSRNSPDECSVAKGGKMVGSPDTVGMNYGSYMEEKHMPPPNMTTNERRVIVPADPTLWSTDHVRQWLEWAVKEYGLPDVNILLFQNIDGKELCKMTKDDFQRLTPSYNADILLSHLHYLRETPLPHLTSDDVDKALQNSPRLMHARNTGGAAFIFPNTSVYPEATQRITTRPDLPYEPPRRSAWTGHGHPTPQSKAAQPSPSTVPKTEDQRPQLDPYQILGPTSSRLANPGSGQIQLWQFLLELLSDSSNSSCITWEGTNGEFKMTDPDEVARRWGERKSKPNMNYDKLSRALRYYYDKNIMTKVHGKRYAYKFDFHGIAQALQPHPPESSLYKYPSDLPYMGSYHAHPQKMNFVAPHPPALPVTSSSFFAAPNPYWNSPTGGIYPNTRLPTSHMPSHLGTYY
# Summary of the method: as §1
# ELF1 = ELF1 (Homo sapiens, UniProt P32519 1-619); settings: protein: recombinant; tags: N-terminal GST; dsDNA, one strand shown
# Summary of the method: as §1
# EHF = target: T5, EHF (Homo sapiens, UniProt Q9NZC4 1-300); settings: protein: recombinant; tags: N-terminal GST; dsDNA, one strand shown
# T5 sequence: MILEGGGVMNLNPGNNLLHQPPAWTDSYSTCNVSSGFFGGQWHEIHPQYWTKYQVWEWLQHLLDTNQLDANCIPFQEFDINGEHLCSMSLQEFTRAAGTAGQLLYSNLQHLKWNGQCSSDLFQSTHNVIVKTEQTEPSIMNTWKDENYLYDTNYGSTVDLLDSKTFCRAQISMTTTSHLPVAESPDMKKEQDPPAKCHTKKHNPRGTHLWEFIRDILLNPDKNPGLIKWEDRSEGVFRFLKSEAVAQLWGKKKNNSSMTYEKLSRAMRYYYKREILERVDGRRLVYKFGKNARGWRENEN
# Summary of the method: as §1
# SPI1 = SPI1 (Homo sapiens, UniProt P17947 1-270); settings: protein: recombinant; tags: N-terminal GST; dsDNA, one strand shown
# Summary of the method: as §1
# SPIB = SPIB (Homo sapiens, UniProt Q01892 1-262); settings: protein: recombinant; tags: N-terminal GST; dsDNA, one strand shown
# Summary of the method: as §1
# ELK3 = target: T6, ELK3 (Homo sapiens, UniProt P41970 1-407); settings: protein: recombinant; tags: N-terminal GST; dsDNA, one strand shown
# T6 sequence: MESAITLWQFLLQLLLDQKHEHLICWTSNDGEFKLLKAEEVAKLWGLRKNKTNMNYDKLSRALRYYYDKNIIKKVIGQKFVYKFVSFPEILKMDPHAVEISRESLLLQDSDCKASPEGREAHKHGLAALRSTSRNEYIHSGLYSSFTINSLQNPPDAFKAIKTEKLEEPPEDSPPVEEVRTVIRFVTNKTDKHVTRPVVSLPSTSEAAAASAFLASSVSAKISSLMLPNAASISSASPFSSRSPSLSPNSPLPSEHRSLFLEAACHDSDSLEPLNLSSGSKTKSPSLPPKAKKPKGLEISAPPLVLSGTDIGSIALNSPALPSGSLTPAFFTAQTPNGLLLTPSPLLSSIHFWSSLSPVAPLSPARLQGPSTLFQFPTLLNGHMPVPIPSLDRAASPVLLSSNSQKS
# Summary of the method: as §1
# FEV = target: T7, FEV (Homo sapiens, UniProt Q99581 1-238); settings: protein: recombinant; tags: N-terminal GST; dsDNA, one strand shown
# T7 sequence: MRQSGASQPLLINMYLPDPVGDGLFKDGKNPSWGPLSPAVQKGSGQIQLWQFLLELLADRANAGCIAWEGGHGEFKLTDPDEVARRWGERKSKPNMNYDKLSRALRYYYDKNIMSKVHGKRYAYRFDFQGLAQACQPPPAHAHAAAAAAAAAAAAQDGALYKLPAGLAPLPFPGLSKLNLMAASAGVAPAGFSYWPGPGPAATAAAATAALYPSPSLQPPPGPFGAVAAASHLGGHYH
# Summary of the method: as §1
# ETV5 = ETV5 (Homo sapiens, UniProt P41161 1-510); settings: protein: recombinant; tags: N-terminal GST; dsDNA, one strand shown
# Summary of the method: as §1
# HSF1 = HSF1 (Homo sapiens, UniProt Q00613 1-529); settings: protein: recombinant; tags: N-terminal GST; chain copies: 3; dsDNA, one strand shown
# Summary of the method: as §1
# SPIC = target: T8, SPIC (Homo sapiens, UniProt Q8N5J4 1-248); settings: protein: recombinant; tags: N-terminal GST; dsDNA, one strand shown
# T8 sequence: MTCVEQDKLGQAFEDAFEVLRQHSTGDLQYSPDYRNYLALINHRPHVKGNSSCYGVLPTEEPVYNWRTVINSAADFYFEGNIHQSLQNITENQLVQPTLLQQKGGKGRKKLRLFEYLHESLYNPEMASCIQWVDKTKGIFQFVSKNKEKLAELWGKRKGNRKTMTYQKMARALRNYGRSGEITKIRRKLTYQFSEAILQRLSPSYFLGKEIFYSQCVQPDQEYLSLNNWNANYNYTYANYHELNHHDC
# Summary of the method: as §1
# ELF4 = ELF4 (Homo sapiens, UniProt Q99607 1-663); settings: protein: recombinant; tags: N-terminal GST; dsDNA, one strand shown
# Summary of the method: as §1
# ELK4 = target: T9, ELK4 (Homo sapiens, UniProt P28324-2 1-405); settings: protein: recombinant; tags: N-terminal GST; dsDNA, one strand shown
# T9 sequence: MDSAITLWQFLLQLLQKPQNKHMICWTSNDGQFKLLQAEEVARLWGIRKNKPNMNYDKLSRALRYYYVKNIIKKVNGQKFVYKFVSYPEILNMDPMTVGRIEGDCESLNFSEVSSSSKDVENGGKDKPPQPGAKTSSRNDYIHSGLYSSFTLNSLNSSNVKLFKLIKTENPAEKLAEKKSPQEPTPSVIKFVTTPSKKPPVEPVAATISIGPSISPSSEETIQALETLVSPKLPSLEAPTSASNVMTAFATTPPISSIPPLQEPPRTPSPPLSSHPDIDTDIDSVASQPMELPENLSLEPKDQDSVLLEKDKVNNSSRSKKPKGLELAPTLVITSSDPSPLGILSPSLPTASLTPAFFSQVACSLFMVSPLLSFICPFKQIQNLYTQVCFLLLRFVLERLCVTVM
# Summary of the method: as §1
# ETV2 = target: T10, ETV2 (Homo sapiens, UniProt O00321 1-342); settings: protein: recombinant; tags: N-terminal GST; dsDNA, one strand shown
# T10 sequence: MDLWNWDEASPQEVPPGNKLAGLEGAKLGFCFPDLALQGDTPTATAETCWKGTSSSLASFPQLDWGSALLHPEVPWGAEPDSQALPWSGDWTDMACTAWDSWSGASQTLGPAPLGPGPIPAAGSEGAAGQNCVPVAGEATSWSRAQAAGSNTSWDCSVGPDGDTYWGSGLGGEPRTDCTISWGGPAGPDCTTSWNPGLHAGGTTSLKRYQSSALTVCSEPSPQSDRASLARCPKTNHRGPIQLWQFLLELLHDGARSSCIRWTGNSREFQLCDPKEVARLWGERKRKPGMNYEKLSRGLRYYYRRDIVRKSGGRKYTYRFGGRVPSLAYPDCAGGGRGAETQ
# Summary of the method: as §1
# ELF3 = target: T11, ELF3 (Homo sapiens, UniProt P78545 1-371); settings: protein: recombinant; tags: N-terminal GST; dsDNA, one strand shown
# T11 sequence: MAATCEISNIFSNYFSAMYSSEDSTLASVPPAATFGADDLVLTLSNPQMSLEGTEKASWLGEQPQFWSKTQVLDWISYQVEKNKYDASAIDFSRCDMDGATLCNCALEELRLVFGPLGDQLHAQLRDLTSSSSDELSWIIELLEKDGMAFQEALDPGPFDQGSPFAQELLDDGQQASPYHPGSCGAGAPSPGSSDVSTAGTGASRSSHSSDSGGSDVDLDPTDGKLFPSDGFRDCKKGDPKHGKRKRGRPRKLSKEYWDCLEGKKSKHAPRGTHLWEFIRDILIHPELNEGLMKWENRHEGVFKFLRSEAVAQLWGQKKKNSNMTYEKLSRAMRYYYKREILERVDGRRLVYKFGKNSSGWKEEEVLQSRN
# Summary of the method: as §1
# CRX = CRX (Homo sapiens, UniProt O43186 1-299); settings: protein: recombinant; tags: N-terminal GST; dsDNA, one strand shown
# Summary of the method: as §1
# ETV1 = ETV1 (Homo sapiens, UniProt P50549 1-477); settings: protein: recombinant; tags: N-terminal GST; dsDNA, one strand shown
# Summary of the method: as §1
# HSF1, sequence (Q00613 whole entry): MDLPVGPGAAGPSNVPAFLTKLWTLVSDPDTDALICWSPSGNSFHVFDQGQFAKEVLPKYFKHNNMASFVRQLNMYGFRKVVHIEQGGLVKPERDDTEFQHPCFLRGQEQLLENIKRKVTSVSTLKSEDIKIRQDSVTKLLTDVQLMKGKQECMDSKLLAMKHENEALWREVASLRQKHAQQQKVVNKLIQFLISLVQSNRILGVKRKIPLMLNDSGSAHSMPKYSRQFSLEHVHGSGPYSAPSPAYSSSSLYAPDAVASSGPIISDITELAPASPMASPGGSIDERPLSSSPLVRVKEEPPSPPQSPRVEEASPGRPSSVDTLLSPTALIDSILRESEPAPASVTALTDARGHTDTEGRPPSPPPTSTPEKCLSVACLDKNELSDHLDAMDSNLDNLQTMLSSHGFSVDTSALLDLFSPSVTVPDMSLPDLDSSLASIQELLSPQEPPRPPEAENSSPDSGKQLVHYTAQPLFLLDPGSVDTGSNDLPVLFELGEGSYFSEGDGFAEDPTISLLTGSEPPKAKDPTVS
# ETV1, sequence (P50549 whole entry): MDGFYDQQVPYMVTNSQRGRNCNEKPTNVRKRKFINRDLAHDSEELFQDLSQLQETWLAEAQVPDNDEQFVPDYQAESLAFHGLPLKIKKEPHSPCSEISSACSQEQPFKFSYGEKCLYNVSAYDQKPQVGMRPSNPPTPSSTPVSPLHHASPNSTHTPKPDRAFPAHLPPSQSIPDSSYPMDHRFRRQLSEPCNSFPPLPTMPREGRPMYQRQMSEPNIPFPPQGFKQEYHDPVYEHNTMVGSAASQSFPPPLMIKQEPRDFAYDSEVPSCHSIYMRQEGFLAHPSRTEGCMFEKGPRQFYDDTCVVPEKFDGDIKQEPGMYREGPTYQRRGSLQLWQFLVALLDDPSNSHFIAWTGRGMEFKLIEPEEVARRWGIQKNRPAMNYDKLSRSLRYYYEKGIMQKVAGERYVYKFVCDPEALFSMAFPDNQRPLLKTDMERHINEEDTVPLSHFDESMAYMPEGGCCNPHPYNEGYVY
# CRX, sequence (O43186 whole entry): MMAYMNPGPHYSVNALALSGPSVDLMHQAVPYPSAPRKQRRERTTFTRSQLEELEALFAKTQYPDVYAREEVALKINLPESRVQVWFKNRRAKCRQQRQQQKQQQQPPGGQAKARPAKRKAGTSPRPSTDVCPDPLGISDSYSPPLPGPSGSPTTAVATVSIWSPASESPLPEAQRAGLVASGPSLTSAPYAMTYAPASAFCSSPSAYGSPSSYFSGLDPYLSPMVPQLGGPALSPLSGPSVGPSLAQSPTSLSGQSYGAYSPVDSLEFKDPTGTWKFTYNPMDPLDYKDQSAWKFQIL
# SPIB, sequence (Q01892 whole entry): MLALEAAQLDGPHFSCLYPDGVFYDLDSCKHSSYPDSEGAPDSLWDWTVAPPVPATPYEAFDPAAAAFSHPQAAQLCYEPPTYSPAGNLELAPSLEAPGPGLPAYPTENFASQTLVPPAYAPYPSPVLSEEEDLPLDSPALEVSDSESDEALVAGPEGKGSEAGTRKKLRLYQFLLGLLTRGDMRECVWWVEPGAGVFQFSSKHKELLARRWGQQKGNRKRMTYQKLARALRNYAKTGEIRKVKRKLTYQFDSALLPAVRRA
# ETV5, sequence (P41161 whole entry): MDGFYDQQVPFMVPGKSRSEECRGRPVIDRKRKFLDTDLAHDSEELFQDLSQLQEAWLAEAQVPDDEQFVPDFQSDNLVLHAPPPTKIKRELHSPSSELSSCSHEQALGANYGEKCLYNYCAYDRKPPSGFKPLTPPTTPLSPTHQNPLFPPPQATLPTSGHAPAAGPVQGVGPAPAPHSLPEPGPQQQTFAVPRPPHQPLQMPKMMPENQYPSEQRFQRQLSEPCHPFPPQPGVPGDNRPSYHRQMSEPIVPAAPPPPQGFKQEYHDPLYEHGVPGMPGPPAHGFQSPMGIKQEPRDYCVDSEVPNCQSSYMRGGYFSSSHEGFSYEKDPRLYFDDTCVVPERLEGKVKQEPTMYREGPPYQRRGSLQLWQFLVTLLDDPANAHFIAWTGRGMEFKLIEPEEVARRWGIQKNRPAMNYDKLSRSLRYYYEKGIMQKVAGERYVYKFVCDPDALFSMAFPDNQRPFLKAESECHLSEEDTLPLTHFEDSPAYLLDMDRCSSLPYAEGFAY
# ELF1, sequence (P32519 whole entry): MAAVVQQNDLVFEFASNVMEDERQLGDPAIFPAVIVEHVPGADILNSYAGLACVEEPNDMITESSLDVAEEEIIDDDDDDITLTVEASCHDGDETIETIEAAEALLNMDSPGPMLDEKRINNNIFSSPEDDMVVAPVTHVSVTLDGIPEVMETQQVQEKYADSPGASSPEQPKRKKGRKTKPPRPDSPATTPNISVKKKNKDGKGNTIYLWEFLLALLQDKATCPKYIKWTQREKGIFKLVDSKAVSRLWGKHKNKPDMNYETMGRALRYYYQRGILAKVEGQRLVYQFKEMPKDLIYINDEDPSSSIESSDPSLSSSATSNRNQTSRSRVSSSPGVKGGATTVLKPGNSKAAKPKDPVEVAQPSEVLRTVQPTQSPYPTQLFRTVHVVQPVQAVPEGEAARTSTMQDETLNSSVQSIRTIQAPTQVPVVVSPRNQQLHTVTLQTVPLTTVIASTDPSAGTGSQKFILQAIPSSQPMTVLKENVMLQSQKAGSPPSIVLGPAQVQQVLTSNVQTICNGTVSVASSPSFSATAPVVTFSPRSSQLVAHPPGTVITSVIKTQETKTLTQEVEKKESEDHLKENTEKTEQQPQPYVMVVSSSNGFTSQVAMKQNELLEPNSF
# ELF4, sequence (Q99607 whole entry): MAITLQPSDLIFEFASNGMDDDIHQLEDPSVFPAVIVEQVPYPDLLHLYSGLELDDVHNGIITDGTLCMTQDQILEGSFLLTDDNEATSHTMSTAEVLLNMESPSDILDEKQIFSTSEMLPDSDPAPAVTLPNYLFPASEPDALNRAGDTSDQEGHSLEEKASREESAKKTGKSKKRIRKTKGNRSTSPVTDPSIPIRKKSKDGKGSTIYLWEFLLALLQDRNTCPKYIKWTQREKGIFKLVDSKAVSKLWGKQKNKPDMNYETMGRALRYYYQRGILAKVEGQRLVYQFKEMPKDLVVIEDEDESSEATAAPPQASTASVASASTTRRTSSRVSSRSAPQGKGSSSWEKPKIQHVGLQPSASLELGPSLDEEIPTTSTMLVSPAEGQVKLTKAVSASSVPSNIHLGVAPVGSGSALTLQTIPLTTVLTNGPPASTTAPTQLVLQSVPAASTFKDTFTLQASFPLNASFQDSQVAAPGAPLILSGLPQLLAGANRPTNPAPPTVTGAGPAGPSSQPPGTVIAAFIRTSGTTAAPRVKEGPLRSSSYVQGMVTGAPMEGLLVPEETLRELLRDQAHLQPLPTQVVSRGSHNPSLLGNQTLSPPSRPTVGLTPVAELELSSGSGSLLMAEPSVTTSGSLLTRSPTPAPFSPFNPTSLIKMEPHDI
sequence,measurement,setting,value
AATTGA,binding signal,FLI1,"1.18 fold enrichment (6-mer frequency, TF over GST control)"
same,binding signal,ELK1,"1.19 fold enrichment (6-mer frequency, TF over GST control)"
same,binding signal,GABPA,"1.2 fold enrichment (6-mer frequency, TF over GST control)"
same,binding signal,ERG,"1.16 fold enrichment (6-mer frequency, TF over GST control)"
same,binding signal,ELF1,"1.15 fold enrichment (6-mer frequency, TF over GST control)"
same,binding signal,EHF,"1.25 fold enrichment (6-mer frequency, TF over GST control)"
same,binding signal,SPI1,"1.16 fold enrichment (6-mer frequency, TF over GST control)"
same,binding signal,SPIB,"1.2 fold enrichment (6-mer frequency, TF over GST control)"
same,binding signal,ELK3,"1.27 fold enrichment (6-mer frequency, TF over GST control)"
same,binding signal,FEV,"1.11 fold enrichment (6-mer frequency, TF over GST control)"
same,binding signal,ETV5,"1.22 fold enrichment (6-mer frequency, TF over GST control)"
same,binding signal,HSF1,"1.05 fold enrichment (6-mer frequency, TF over GST control)"
same,binding signal,SPIC,"1.1 fold enrichment (6-mer frequency, TF over GST control)"
same,binding signal,ELF4,"1.18 fold enrichment (6-mer frequency, TF over GST control)"
same,binding signal,ELK4,"1.18 fold enrichment (6-mer frequency, TF over GST control)"
same,binding signal,ETV2,"1.18 fold enrichment (6-mer frequency, TF over GST control)"
same,binding signal,ELF3,"1.3 fold enrichment (6-mer frequency, TF over GST control)"
same,binding signal,CRX,"1.1 fold enrichment (6-mer frequency, TF over GST control)"
same,binding signal,ETV1,"1.21 fold enrichment (6-mer frequency, TF over GST control)"
